IL-1B inflam inh: qHTS for Inhibitors of Inflammasome Signaling: IL-1-beta AlphaLISA Primary Screen | THP-1 LPS/ATP IL-1B secretion, AlphaLISA, 16 h; hits give low values | activity change, % at 57.5 µM | 360,000 tested, 4.7% active; in the data active = activity change below about -50%; inconclusive = mostly about -30% to -49%
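THP-1 cells pretreated 1 hr with compounds (up to 57.5 uM final), then stimulated with LPS (250 ng/mL final) plus ATP (1.25 mM final); secreted IL-1B measured by AlphaLISA after 16 hr, decreased signal indicating inhibition.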
RORgamma inh: qHTS for inhibitors of ROR gamma transcriptional activity; Nuclear receptor ROR-gamma (Mus musculus), P51450; 310,000 tested, 5.4% active; Drosophila S2 Gal4-RORgamma UAS-luciferase reporter, 20 h; Potency, µM (series often up to 53.6 µM), without a hit: top-dose activity change, negative = inhibition, most hits filed as inhibitors; AID 2551, 2010; also: potency is read from the fitted curve at half-maximal effect; nearly all actives have a fitted effect of over 60% in size
Target sequence (P51450 whole entry, looked up, the tested form may be a part): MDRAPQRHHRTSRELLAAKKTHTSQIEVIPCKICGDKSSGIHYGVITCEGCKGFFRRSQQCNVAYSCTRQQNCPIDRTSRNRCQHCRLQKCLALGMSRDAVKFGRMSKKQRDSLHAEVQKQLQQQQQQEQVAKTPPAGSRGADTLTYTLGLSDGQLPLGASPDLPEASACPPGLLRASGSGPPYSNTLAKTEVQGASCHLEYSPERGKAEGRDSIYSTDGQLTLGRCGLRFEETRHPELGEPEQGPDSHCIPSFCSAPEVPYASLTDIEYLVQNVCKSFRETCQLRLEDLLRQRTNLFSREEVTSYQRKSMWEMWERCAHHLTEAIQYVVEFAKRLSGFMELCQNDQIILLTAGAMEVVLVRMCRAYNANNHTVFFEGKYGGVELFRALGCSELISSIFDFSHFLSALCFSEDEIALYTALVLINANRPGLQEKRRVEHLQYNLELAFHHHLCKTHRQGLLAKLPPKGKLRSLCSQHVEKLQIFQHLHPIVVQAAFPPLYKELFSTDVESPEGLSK
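Schneider cells (Drosophila), stable Gal4 DBD–ROR gamma + UAS-luc; 1 hr cmpd preincubation; Cu2+ induction 700 uM final; 20 hr ambient; luminescence.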
VP16 counter: VP16 counterscreen qHTS for inhibitors of ROR gamma transcriptional activity; AID 2546, 2010; Drosophila S2 Gal4-VP16 UAS-luciferase, luminescence, 20 h; Potency, µM (doses to about 53.6 µM), for the others: at the highest dose activity, negative = inhibition, usual class: inhibitors; 310,000 tested, 3.5% active;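 also: Gal4-VP16 expression switched on by copper sulfate through the metallothionein promoter; potency is read from the fitted curve at half-maximal effect; nearly all actives have a fitted effect of over 50% in size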
DT40 TDP1 CPT: qHTS for Inhibitors of human tyrosyl-DNA phosphodiesterase 1 (TDP1): qHTS in cells in presence of CPT. chicken DT40 Tdp1-/-;hTDP1 cells + 20 nM CPT, ATP luminescence, 48 h. Potency, µM (doses to about 46.2 µM), without a hit: at the top dose activity change, negative = growth inhibition, most hits filed as inhibitors. 420,000 tested, 12% active. AID 686979, 2013; also: potency is read from the fitted curve at half-maximal effect; nearly all actives have a fitted effect of over 55% in size
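Chicken DT40 Tdp1-/- cells complemented with human TDP1, 400 cells/well, exposed to compounds plus 20 nM camptothecin for at least 48 h at 37 C; viability read as ATP content by CellTiter-Glo luminescence.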
ELG1 DNA repair: qHTS screen for small molecules that inhibit ELG1-dependent DNA repair in human embryonic kidney (HEK293T) cells expressing luciferase-tagged ELG1; AID 504467, 2011; 330,000 tested, 2.3% active; HEK293T ELG1-luciferase reporter, luminescence, 16 h; DNA damage induced by 5-fluorouridine; Potency, µM (top dose mostly 46.1 µM), for inactives: at the top dose activity change, negative = inhibition, most hits filed as inhibitors; also: potency is read from the fitted curve at half-maximal effect; nearly all actives have a fitted effect of over 55% in size
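Quantitative HTS, concentration-response format. 2,000 cells/well co-treated with 5-fluorouridine and compound, 16 hr in 5% CO2 at 37 °C; ONE-Glo luminescence read after 30 min.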
DT40 TDP1 no CPT: qHTS for Inhibitors of human tyrosyl-DNA phosphodiesterase 1 (TDP1): qHTS in cells in absence of CPT; DT40 Tdp1-/- hTDP1 cells, no CPT, ATP luminescence, 48 h; Potency, µM (top dose mostly 46.2 µM), without a hit: top-dose activity change, negative = growth inhibition, usual class: inhibitors; 420,000 tested, 15% active; AID 686978, 2013; also: potency is read from the fitted curve at half-maximal effect; nearly all actives have a fitted effect of over 55% in size
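Chicken DT40 Tdp1-/- cells complemented with human TDP1, screened without camptothecin (DMSO vehicle only), 400 cells/well. Compounds pin-transferred, cells incubated at 37 °C for at least 48 hr. Growth read as ATP-dependent luminescence (CellTiter-Glo, 30 min at RT).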
An asterisk follows results filed as active; ? = inconclusive; nt = no result shown. Hits are enriched below; roughly 21% of the tested compounds scored in any of these assays. Unless noted, calls follow the shape of the dose curve; as a rule, active = well fitted curve in the direction sought with a large enough effect; inconclusive = small, poorly fitted or top-dose-only effect, or another doubt; inactive = no such curve, though single readings can be large; an effect the other way counts as inactive or inconclusive. % is scaled to controls: 0 for no effect and ±100 for the full control effect.

SMILES | IL-1B inflam inh | RORgamma inh | VP16 counter | DT40 TDP1 CPT | ELG1 DNA repair | DT40 TDP1 no CPT
C=CCOC(=O)CCCCCCCC | 9 | 8% | ? | 7% | -23% | -7%
NC(=O)C1=C[C@@H](c2ccc(C(F)(F)F)cc2)C[C@@H](OCc2ccc(CO)cc2)O1 | -13 | 8% | 1% | ? | 5% | 15µM*
O=C(Nc1ccc(C(=O)OCc2cc(=O)n3ccsc3n2)cc1)c1cccc(F)c1 | nt | nt | nt | -20% | nt | -1%
O=C(NCC1CCCO1)c1ccc(NC(=O)c2cccc(Cl)c2)cc1 (stereo unspecified) | 1 | nt | nt | -5% | nt | -28%
CCOC(=O)CN1C(=O)N[C@@H](c2cccc(C(F)(F)F)c2)C(C(=O)OC)=C1C | 22 | nt | nt | -1% | nt | 5%
Cc1ccc(CS(=O)(=O)c2ncc(Cl)c(C(=O)Nc3nc4ccc(F)cc4s3)n2)cc1 | nt | nt | nt | 5.2µM* | nt | 2.6µM*
Cc1cc2nc(-c3ccc(F)cc3)c(CC3CCCCC3)n2c(C)c1Br | 36 | nt | nt | ? | nt | 21µM*
Cc1cccc([C@H]2[C@@H]3C=CC(C)C[C@@H]3C(=O)N2Cc2ccccc2)c1 (stereo partly specified) | nt | 11% | -15% | nt | nt | nt
CCOC(=O)C(C)n1cnc2c(nnn2-c2ccc(C)cc2)c1=O (stereo unspecified) | 0 | 21% | 6% | -7% | ? | -16%
CC1Oc2ccccc2C=C1/C=N/NC(=O)c1ccccc1 (stereo unspecified) | -1 | -15% | ? | 9.2µM* | ? | 26µM*
COc1ccc(NC(=O)/C(C#N)=C/C=C/c2ccco2)cc1 | -67* | -20% | -19% | 8.2µM* | -29% | 9.2µM*
CC1CCCC(NC(=O)COC(=O)CCC2CCCC2)C1C (stereo unspecified) | -5 | -6% | 0.56µM* | 8% | 3% | -2%
CN(C(=O)COC(=O)c1ccc2ccccc2n1)C1CCS(=O)(=O)C1 (stereo unspecified) | 57 | 6% | -1% | -4% | 2% | 9%
OCCCc1nc2ccccc2n1CCCCOc1ccccc1 | 14 | -1% | -3% | ? | -13% | ?
COc1cccc(C2C(C(N)=O)=C(C)Nc3ncnn32)c1 (stereo unspecified) | nt | nt | nt | 4% | nt | 3%
COc1ccccc1-c1nn(CCC(=O)Nc2ccc(C)cc2)c2nc(C)cc(C)c12 | nt | nt | nt | ? | nt | 13µM*
COc1cccc(C(=O)N2CCN(CCc3ccncc3)CC2)c1 | nt | nt | nt | -21% | nt | -6%
Cc1ccc(O)c(NC(=S)NC(=O)c2ccc(-c3ccc(Cl)cc3)o2)c1 | -5 | nt | nt | 23µM* | nt | 26µM*
CSc1ccc(Cn2c(C)c(C(=O)NCc3cccc(C(F)(F)F)c3)sc2=O)cc1 | -12 | nt | nt | ? | nt | ?
O=C(NOC(=O)c1ccccc1)c1ccccc1 | 3 | 20% | -4% | ? | 8% | 23µM*
COc1ccc(OC)c(C(O)c2ncc(-c3cccc4ccccc34)[nH]2)c1 (stereo unspecified) | 46 | nt | nt | 18µM* | nt | 26µM*
CC1CCN(S(=O)(=O)c2ccc3c(c2)C(Cl)(Cl)C(=O)N3)CC1 | -28 | nt | nt | 10µM* | nt | 16µM*
CCN(CC)CCCNc1ncnc2ccccc12 | 22 | 1% | 3% | 5% | 12% | 1%

Bioassay records deposited in PubChem by National Center for Advancing Translational Sciences (NCATS).
